Rows were chosen to be rich in hits. Some 6.4% of all compounds tested hit in one or more screens of this group.
Luc counter – Counterscreen for Luciferase (Kinase-Glo TM) Inhibition; Kinase-Glo luciferase, ATP luminescence, 8 min; Potency, µM (top dose mostly 38.3 µM), actives largely listed as inhibitors; 200,000 compounds, 0.28% hits; AID 1379, 2008; note: nearly all actives have a fitted effect of over 60% in size
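Recombinant Kinase-Glo luciferase, 10 uM ATP (linear range), luciferin; imidazole pH 7.2 / KCl / MgCl2 / Tween / BSA buffer; 8 min RT; luminescence.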
Gal4-VP16 FLuc – VP16 counterscreen qHTS for inhibitors of ROR gamma transcriptional activity; Drosophila S2 Gal4-VP16 UAS-luciferase, luminescence, 20 h; Potency, µM (series often up to 53.6 µM), usual class: inhibitors; 310,000 compounds, 3.5% hits; AID 2546, 2010;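 note: Gal4-VP16 expression switched on by copper sulfate through the metallothionein promoter; nearly all actives have a fitted effect of over 50% in size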
RORg inh – qHTS for inhibitors of ROR gamma transcriptional activity. Nuclear receptor ROR-gamma (Mus musculus), P51450. Drosophila S2 Gal4-RORgamma UAS-luciferase reporter, 20 h. Potency, µM (titrated, usually from 53.6 µM), actives largely listed as inhibitors. 310,000 compounds, 5.4% hits; note: nearly all actives have a fitted effect of over 60% in size
Target sequence (P51450 whole entry, looked up, the tested form may be a part): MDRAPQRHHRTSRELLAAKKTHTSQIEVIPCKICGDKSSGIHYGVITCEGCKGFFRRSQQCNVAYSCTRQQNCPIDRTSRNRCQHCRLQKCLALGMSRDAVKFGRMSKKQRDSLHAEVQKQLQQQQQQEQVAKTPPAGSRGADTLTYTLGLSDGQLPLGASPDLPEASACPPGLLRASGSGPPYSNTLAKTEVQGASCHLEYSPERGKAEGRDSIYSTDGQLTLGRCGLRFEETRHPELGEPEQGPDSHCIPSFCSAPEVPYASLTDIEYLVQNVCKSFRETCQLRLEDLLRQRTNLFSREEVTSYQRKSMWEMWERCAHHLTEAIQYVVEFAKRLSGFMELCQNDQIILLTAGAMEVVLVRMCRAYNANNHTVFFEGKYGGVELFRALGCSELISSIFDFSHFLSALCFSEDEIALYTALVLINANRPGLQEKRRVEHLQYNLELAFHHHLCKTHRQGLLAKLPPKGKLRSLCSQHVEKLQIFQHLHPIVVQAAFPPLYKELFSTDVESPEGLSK
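Drosophila Schneider cells stably carrying a metallothionein-driven Gal4 DBD–ROR gamma fusion and a UAS-Photinus luciferase reporter were exposed to compound for 1 hr, then induced with copper sulfate (700 uM final) for 20 hr at ambient temperature before luminescence reading.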
Of the large screens only hits and unclear results are named; the others gave an inactive call; ! = not active in a repeat. Calls come from the whole dose curve; as a rule, active = well fitted curve in the direction sought with a large enough effect; inconclusive = small, poorly fitted or top-dose-only effect, or another doubt; inactive = no such curve, though single readings can be large; an effect the other way counts as inactive or inconclusive.

CC(=O)NC(Cc1cc(C)ccc1C)C(=O)N1CCN(C(=O)c2ccc([N+](=O)[O-])cc2)CC1 (stereo not drawn)	none (no result: Luc counter)
CCCCc1cc(=O)oc2cc(O)cc(O)c12	Gal4-VP16 FLuc 22.4µM
CC(OC(=O)c1ccccc1Oc1ccccc1)C(=O)NC1CC1 (stereo not drawn)	none
CN1CCC(=NNC(=O)CSCc2ccccc2)CC1	none
Cn1/c(=N/N=C/c2ccccn2)sc2ccccc21	Gal4-VP16 FLuc inconclusive, RORg inh 10µM
COc1cc(O)cc(/C=C/c2ccccc2)c1	Gal4-VP16 FLuc inconclusive
CC(C)(C)OC(=O)N1CCC(c2c(C(=O)N3CCN(C(=O)c4ccco4)CC3)cnn2-c2ccc(F)cc2F)CC1	none (no result: Luc counter)
C/C(CC(=O)Nc1ccc(N(C)C)cc1)=N\NC(=O)c1ccccc1O	Gal4-VP16 FLuc inconclusive (no result: Luc counter)
O=C(NC1CCSC1=O)C1CC(=O)N(c2ccc(F)cc2)C1 (stereo not drawn)	none (no result: Luc counter)
COCCOC(=O)CSc1ncccc1-c1nc2cc(C)c(C)cc2[nH]1	Luc counter 12.6µM, Gal4-VP16 FLuc inconclusive, RORg inh inconclusive
Cc1cnccc1CN(C)Cc1cn(C)nc1-c1cccc(Cl)c1	none
COc1ccc(-c2nc(CSCC(=O)NC3CCN(Cc4ccccc4)CC3)c(C)o2)cc1OC	none (no result: Luc counter)
O=C(CCc1nnc(CCCc2ccccc2)o1)NCCN1CCOC1=O	none
Cc1ccc(C(=O)NC(=S)NNC(=O)c2ccc([N+](=O)[O-])cc2)cc1	Gal4-VP16 FLuc 11µM, RORg inh inconclusive (no result: Luc counter)
CC1CCN(C(=S)NCCc2ccccc2)CC1	Gal4-VP16 FLuc inconclusive, RORg inh inconclusive
O=C(NC(NC(=S)Nc1ccccc1C(=O)O)C(Cl)(Cl)Cl)c1ccco1 (stereo not drawn)	none
O=C(O)c1ccc(N=C2NC(=O)C(CO)(CO)S2)cc1	none (no result: Luc counter)
O=C(N/N=C/c1cc(Cl)cc([N+](=O)[O-])c1O)NC12CC3CC(CC(C3)C1)C2	Gal4-VP16 FLuc inconclusive, RORg inh 4µM
CCOc1ccccc1NC(=O)C1CCN(C(=O)C2CC(=O)N(c3ccc(C)cc3)C2)CC1 (stereo not drawn)	none (no result: Luc counter)
Oc1ccc2ccccc2c1/C=N/Nc1nnc(-c2ncc[nH]2)c2ccccc12	Gal4-VP16 FLuc 0.25µM, RORg inh 0.25µM
CC[C@H](C)[C@H](NC(=O)[C@H](Cc1ccc(O)cc1)NC(=O)[C@H](Cc1cnc[nH]1)NC(=O)[C@H](CCCNC(=N)N)NC(=O)[C@H](CC(C)C)NC(=O)[C@H](C)NC(=O)[C@H](CO)NC(=O)[C@H](Cc1ccc(O)cc1)NC(=O)[C@H](Cc1ccc(O)cc1)NC(=O)[C@H](CCCNC(=N)N)NC(=O)[C@H](C)NC(=O)[C@H](CCSC)NC(=O)[C@H](CC(=O)O)NC(=O)[C@H](CCC(=O)O)NC(=O)[C@H](C)NC(=O)[C@@H]1CCCN1C(=O)[C@H](C)NC(=O)[C@H](CC(=O)O)NC(=O)[C@H](CCC(=O)O)NC(=O)CNC(=O)[C@@H]1CCCN1C(=O)[C@H](CC(N)=O)NC(=O)[C@H](CC(=O)O)NC(=O)[C@@H]1CCCN1C(=O)[C@H](CCCCN)NC(=O)[C@H](CO)NC(=O)[C@@H]1CCCN1C(=O)[C@@H](N)Cc1ccc(O)cc1)C(=O)N[C@@H](CC(N)=O)C(=O)N[C@@H](CC(C)C)C(=O)N[C@@H](CC(C)C)C(=O)N[C@H](C(=O)N[C@@H](CCCNC(=N)N)C(=O)N1CCC[C@H]1C(=O)N[C@@H](CCCNC(=N)N)C(=O)N[C@@H](Cc1ccc(O)cc1)C(N)=O)[C@@H](C)O	none (no result: Luc counter)
CN1CCN(CCCN2c3ccccc3Sc3ccc(Cl)cc32)CC1	Gal4-VP16 FLuc inconclusive, RORg inh 2.8µM!
O=C(c1ccccc1)N1CCN(c2nc3ccc([N+](=O)[O-])cc3s2)CC1	Gal4-VP16 FLuc 8.9µM, RORg inh inconclusive
COC(=O)c1cccc(NS(=O)(=O)c2ccc(OC)c(C(=O)N3CCOCC3)c2)c1C	none (no result: Luc counter)
O=C(O)C/C=C(/NC(=O)OCc1ccccc1)C(=O)OCc1ccccc1	none
O=C(Nc1ccccn1)c1ccc(CN(c2ccccc2)S(=O)(=O)c2ccccc2)cc1	none
CCCC(=O)N1CC(=O)Nc2ccc(C)cc2C1c1ccccc1 (stereo not drawn)	none (no result: Luc counter)
CN(C)c1ncc2ncc(=O)n(CCc3ccccc3)c2n1	none (no result: Luc counter)
COCCCNC(=O)c1cc2cc(Br)ccc2oc1=O	none
COc1cccc(C(=O)Nc2ccc(-c3nnc(-c4ccco4)o3)cc2)c1	none
CCc1c(C)nc(SCC(=O)Nc2nc(-c3ccc(OC)cc3)cs2)[nH]c1=O	none
Cn1cc(C(=O)CCl)c2ccccc21	Gal4-VP16 FLuc 7.9µM, RORg inh 11µM
CC1(C)C[C@](C)(C(=O)c2ccccc2)C=C1c1ccccc1	none
O=C(N/N=C/C=C/c1ccco1)c1cccnc1	none
CCOc1ccc(S(=O)(=O)Nc2ccc(F)cc2)c(C)c1C	Gal4-VP16 FLuc 17.8µM, RORg inh inconclusive
COc1cc(/C=C\C(=O)N2CCC=CC2=O)cc(OC)c1OC	Gal4-VP16 FLuc 5.01µM, RORg inh 5.01µM
OC1OC[C@@H](O)[C@H](O)[C@H]1O (stereo partly drawn)	none (no result: Luc counter)
COc1cccc(/C=C2\SC(=S)N(CCCC(=O)N3CCCC3)C2=O)c1	RORg inh 2.5µM (no result: Luc counter)
C=CCn1c(-c2ccc(Cl)cc2)cnc1SC(C)C(N)=O (stereo not drawn)	Gal4-VP16 FLuc inconclusive, RORg inh 7.94µM (no result: Luc counter)
C/C=C(\C)C(=O)OC1[C@@H]2C=C3C4CC(=O)OC(c5ccoc5)[C@]4(C)CCC3[C@@](C)(C2=O)C(C(O)C(=O)OC)C1(C)C (stereo partly drawn)	none
O=C(NCc1ccco1)c1cc2ccc(O)cc2oc1=O	Luc counter 5.01µM, Gal4-VP16 FLuc 10µM, RORg inh 10µM
Cc1ccc(-n2ncc3c(NNC(=O)c4ccco4)ncnc32)cc1C	Gal4-VP16 FLuc 7.08µM, RORg inh 3.55µM (no result: Luc counter)
Cc1cc(C(=O)COC(=O)c2ccccc2Br)c(C)n1CC1CCCO1 (stereo not drawn)	Gal4-VP16 FLuc 8.9µM, RORg inh 14µM (no result: Luc counter)
COc1ccc(C(=O)/C=C/C(=O)N(CC(=O)NC2CCCCC2)CC2CCCO2)c(O)c1 (stereo not drawn)	Gal4-VP16 FLuc 3.16µM, RORg inh 6.31µM
Cc1cccc(NC(=O)c2ccc3nc(N4CCOCC4)sc3c2)c1C	Gal4-VP16 FLuc inconclusive (no result: Luc counter)
C[C@H](NC(=O)c1nc[nH]c1C(=O)NCC(=O)OCc1ccccc1)c1ccccc1	Gal4-VP16 FLuc inconclusive, RORg inh 14.1µM (no result: Luc counter)
N#CC1=C(N)C2=CCCC[C@H]2[C@H](c2ccccc2)C1(C#N)C#N	none
Cc1nn(-c2ccccn2)c2c1C(c1ccsc1)C1=C(CCCC1=O)N2 (stereo not drawn)	Gal4-VP16 FLuc inconclusive, RORg inh inconclusive
CCOC(=O)c1cnc2c(OC)cccc2c1N1CCN(c2ccccc2OC)CC1	none (no result: Luc counter)
COC(=O)[C@@H](NC(=O)NC1CCCCC1C)C(C)C (stereo partly drawn)	none (no result: Luc counter)
C=CCO/N=C(/C)c1c(O)c(CC)c(-c2ccccc2)n(-c2ccccc2)c1=O	none
CCc1ccc(NC(=O)CCc2nnc3ccc(N4CCCC4)nn23)cc1	none (no result: Luc counter)
COc1cc(C(=O)N/N=C(\C)Cn2nc([N+](=O)[O-])cc2C)ccc1O	RORg inh inconclusive
CCc1ccc(NC(=O)COc2ccc(/C=C(/C#N)c3nc4ccccc4[nH]3)cc2OC)cc1	Gal4-VP16 FLuc 3.2µM, RORg inh 2.8µM
Cc1ccc(C2=NC3(CCCCC3)NC2=S)cc1	Gal4-VP16 FLuc 4µM, RORg inh 2µM
CCCc1c(OCC(O)COc2ccc3c(=O)cc(C(=O)O)oc3c2CCC)ccc(C(C)=O)c1O (stereo not drawn)	none
CCn1cc(CNC(=O)C2CCC(=O)N(C3CCCCCC3)C2)cn1 (stereo not drawn)	none (no result: Luc counter)
Cc1cc(C)c(CN2CCC(n3nccc3NC(=O)C3CCOC3)CC2)cc1C (stereo not drawn)	none (no result: Luc counter)
O=C(NC(=S)NNC(=O)c1ccccc1O)c1ccc([N+](=O)[O-])cc1	none (no result: Luc counter)
COc1ccccc1/C=C1\SC(=S)N(CCC(=O)NC2=NCCS2)C1=O	RORg inh 4.5µM
CNS(=O)(=O)c1cn(CC(=O)NCc2ccc(OC)cc2)cc1S(=O)(=O)NC	none (no result: Luc counter)
COc1ccc2ccccc2c1/C=N/N1C(=O)CSC1=S	Gal4-VP16 FLuc inconclusive, RORg inh 7.9µM
Cc1c(NC(=O)COC(=O)C2(c3ccc(F)cc3)CCCC2)c(=O)n(-c2ccccc2)n1C	none
CCCCC(CC)C/C=C1\CC(C(=O)OCC)Oc2ccccc21 (stereo not drawn) (tested in a mixture with another compound)	RORg inh 1.6µM
O=C(c1ccccc1)c1cc2ccc(O)cc2oc1=O	Luc counter 11.2µM
COCCN(Cc1nc(-c2ccc(-c3ccccc3)cc2)oc1C)C(C)C	Gal4-VP16 FLuc inconclusive, RORg inh 11.2µM (no result: Luc counter)
Cc1ccccc1N1C(=O)C(Oc2ccc(Cl)cc2)C1CNC(C)(C)C (stereo not drawn)	none
CCC(C)NC(=S)N1CCN(C(c2ccccc2)c2ccccc2)CC1 (stereo not drawn)	Gal4-VP16 FLuc inconclusive, RORg inh 11.2µM
O=C(COc1ccccc1)Nc1ccc(-c2nnc(-c3ccco3)o2)cc1	none

Compound activity: PubChem, National Center for Advancing Translational Sciences (NCATS)
